Laboratory results: PubChem BioAssay (NCATS)
Inconclusive results are not listed. Values without a mark were called inactive. Activity calls are given as the source filed them. Calls come from the whole dose curve; as a rule, active = well fitted inhibition curve with a large enough effect; inconclusive = small, poorly fitted or top-dose-only effect; inactive = flat fitted curve, though single readings scatter. Where a SMILES comes first, the peptide text is derived from it. [ ]: non-standard residue; d: D form.

assay: P-glycoprotein substrates identified in KB-8-5-11 adenocarcinoma cell line, qHTS therapeutic library screen (AID 1346987); conditions: KB-8-5-11 (P-gp overexpressing) viability, CellTiter-Glo, 72 h; series mostly up to 44.5 µM; activity change, negative = cytotoxicity: at the top concentration; note: nearly all actives have a fitted effect of over 65% in size
Text: The ATP-binding cassette transporters P-glycoprotein (P-gp) is known to limit brain penetration of many chemotherapy drugs. […] As such, we developed a high-throughput screen (HTS) to identify substrates of P-gp from a series of chemical libraries including the National Center for Advancing Translational Sciences Pharmaceutical Collection NPC, 2,816 compounds), testing a total of 10,804 compounds, most of which have known mechanisms of action. We used the CellTiter-Glo viability assay to test library compounds against the parental KB-3-1 human cervical adenocarcinoma cell line and the colchicine-selected sub-line KB-8-5-11 that over-expresses P-gp. KB-8-5-11 cells were also tested in the presence of a P-gp inhibitor (tariquidar) to assess reversability of transporter-mediated resistance. Of the tested compounds, a total of 90 P-gp substrates were identified including 55 newly identified P-gp substrates. Substrates were confirmed using an orthogonal killing assay against HEK-293 cells transfected with P-gp. As exemplars, we confirmed that […] (cyclin-dependent kinase inhibitor); AT9283, (Janus kinase 2/3 inhibitor); ispinesib (kinesin spindle protein inhibitor); gedatolisib (PKI-587, phosphoinositide 3-kinase/mammalian target of rampamycin inhibitor); GSK-690693 (AKT inhibitor); and KW-2478 (heat shock protein 90 inhibitor) were substrates , and direct ATPase stimulation was assessed. ABCG2 was also found to confer high levels of resistance to AT9283, GSK-690693 and gedatolisib, while ispinesib, AT7519 and KW-2478 were weaker substrates.
The HeLa derivative cell line, KB-3-1, and its colchicine-selected, P-gp-overexpressing subline, KB-8-5-11 were maintained in DMEM with 10% FCS and Pen/Strep with glutamine at 37 degree C in 5% CO2. For KB-8-5-11 cells, colchicine was added to the medium at a concentration of 100 ng/mL. HEK-293 cells transfected with empty vector (pcDNA) or vector containing human ABCB1 (MDR-19) or ABCG2 (R-5) have been described previously (Robey, Lin, Qiu, Chan & Bates, 2011) and were maintained in EMEM supplemented with 10% FCS, Pen/Strep and glutamine with 2 mg/ml G418 to select for the expression of the transporter. Cultures were confirmed to be free of mycoplasma infection using the MycoAlert Mycoplasma Detection Kit (Lonza, Walkersville, MD). For the screen, assay medium was identical to culture medium except for KB-8-5-11 where colchicine was excluded from the medium.
All cell lines were plated into 1536-well plates at 500 cells/well in 5 uL media. Compounds were then pinned in dose-response using a 1536-head pin tool (Kalypsis, San Diego, CA) and plates were incubated at 37 degree C in 5% CO2 for an additional 72 h. CellTiter-Glo reagent (Promega) was dispensed into the wells, incubated for 5 min and luminescence was read on a ViewLux instrument (Perkin-Elmer). Cytotoxic compounds were defined as those that yielded a curve class of -1.1, -1.2, -2.1, -2.2, -2.3, or -2.4, a maximum response of >50% and an AC50 of < 10 uM. Cherry-picked hits from screening analysis were tested with both the KB pair of cell lines, and the pcDNA (empty vector control) and MDR-19 (P-gp overexpressing) pair were tested, in the absence and presence of tariquidar.
% is set by controls: 0 for no effect and ±100 for the full control effect; potency is the fitted concentration of half-maximal effect.

| Structure (SMILES) | outcome | activity change, negative = cytotoxicity | Potency |
| --- | --- | --- | --- |
| COc1ccc(/C=C/C(=O)O[C@@H]2[C@@H](OC(C)=O)[C@@H](OC(C)=O)[C@H](O[C@H]3[C@@H]4C=CO[C@@H](O[C@@H]5O[C@H](CO)[C@@H](O)[C@H](O)[C@H]5O)[C@@H]4[C@@]4(CO)O[C@@H]34)O[C@H]2C)cc1O | inactive [at 17.3 µM] |  |  |
| CCOC(=O)[C@H](CCc1ccccc1)CC1(C(=O)N[C@H]2CCc3ccccc3N(CC(=O)O)C2=O)CCCC1 | inactive |  |  |
| COc1ccc(/C=C/C(=O)O[C@H]2[C@@H]3C=CO[C@@H](O[C@@H]4O[C@H](CO)[C@@H](O)[C@H](O)[C@H]4O)[C@@H]3[C@@]3(CO)O[C@@H]23)cc1O |  | 5.83% [at 17.3 µM] |  |
| C=C1C(=O)OC2/C=C(\C)CC/C=C(\C(=O)O)CC/C=C(\C)CCC12 (stereo not given) |  | 1.34% |  |
| CC1NC(=O)C(Cc2c[nH]c3ccccc23)NC1=O (stereo not given) | inactive |  |  |
| O=C(O)c1cnn(-c2nc3cc(OC(F)(F)F)c(Cl)cc3[nH]2)c1 | inactive |  |  |
| C[C@@H]1CC[C@]2(C(=O)O)CC[C@]3(C(=O)O)C(=CCC4[C@@]5(C)CC[C@H](O[C@@H]6O[C@@H](C)[C@H](O[C@@H]7O[C@H](CO)[C@@H](O)[C@H](O)[C@H]7O)[C@@H](O)[C@H]6O)C(C)(C)C5CC[C@]43C)C2[C@H]1C (stereo not given in full) | inactive [at 17.3 µM] |  |  |
| CC(NCc1ccc(OCc2cccc(F)c2)cc1)C(N)=O (stereo not given) |  | 8.1% |  |
| Cc1nn(C)c2c1C(c1ccc(C(F)(F)F)cc1)C(C#N)=C(N)O2 (stereo not given) |  | 7.4% |  |
| CC(=O)N[C@H](Cc1ccc(O)cc1)C(=O)N[C@H](CCCN=C(N)N)C(=O)N[C@H](Cc1ccccc1)C(N)=O (Ac-[dY]-[dR]-[dF]-NH2) | inactive |  |  |
| COC1=Cc2c(nc3n(c2=O)C(C)C(=O)NC3(O)C(C)C)OC=C1 (stereo not given) |  | 0.547% |  |
| CC(C)(O)C1=CCC23COC(C2)C(O)(C(=O)O)CCC13 (stereo not given) | inactive |  |  |
| C[C@]12CCC(=O)C=C1CC[C@@H]1[C@@H]2[C@@H](O)C[C@@]2(C)[C@H]1CC[C@]2(O)C(=O)COP(=O)(O)O |  | -23.2% |  |
| CC[C@@H](c1ccc(F)c(F)c1)n1c(C(=O)OC)c(-c2ccno2)[nH]c1=S |  | -13.6% |  |
| COc1cc(N2CCC(O)CC2)ccc1Nc1cc(Nc2ccccc2S(=O)(=O)C(C)C)c2cc[nH]c2n1 |  |  | 11.4 µM (active) |
| CCCCCCCCCCCCCCCC(=O)OCC(COC(=O)CCCCCCCCCCCCCCC)OC(=O)CCCCCCCCCCCCCCC |  | -9.26% |  |
| COc1c2c(c(C)c3c1C(=O)OC3)O[C@@]1(C)C[C@@H](O)[C@]34O[C@](OC)(CC[C@]3(C)[C@H]1C2)OC4(C)C |  | 1.72% [at 17.3 µM] |  |
| CC(C)(O)c1ccc2c(c1)C(O)CC1C(C)(C(=O)O)CCCC21C (stereo not given) |  | 4.29% |  |
| C[C@]12C=CC(=O)N[C@@H]1CC[C@@H]1[C@@H]2CC[C@]2(C)[C@@H](C(=O)Nc3cc(C(F)(F)F)ccc3C(F)(F)F)CC[C@@H]12 |  | -24% |  |
| C=C1C(=O)O[C@H]2[C@H]1[C@@H](OC(=O)C(C)CO)C[C@@]1(C)[C@H](O)CCC(=O)[C@H]21 (stereo not given in full) | inactive |  |  |

| Structure (SMILES) | outcome | activity change, negative = cytotoxicity | Potency |
| --- | --- | --- | --- |
| CCn1cc(C2=NOC(C(=O)Nc3c(C)n(C)n(-c4ccccc4)c3=O)C2)c(C)n1 (stereo not given) |  | 4.48% |  |
| COc1ccc2c(c1O)OC[C@H]1c3ccc(O)cc3O[C@@H]21 | inactive |  |  |
| COC(=O)C1=C[C@@H](O)[C@@H](O)[C@H](O[C@@H]2O[C@H](COC(=O)/C=C/c3ccccc3)[C@@H](O)[C@H](O)[C@H]2O)C1 |  | 5.89% [at 17.3 µM] |  |
| CC(C)(O)c1ccc2c(c1)C(=O)CC1[C@](C)(CO)CCC[C@]21C (stereo not given in full) |  | 3.32% |  |
| CC(C)c1cc2c(c(O)c1O[C@@H]1O[C@H](CO)[C@@H](O)[C@H](O)[C@H]1O)CC1(O)CCC(O)C(C)(C)C1CC2 (stereo not given in full) |  | 8.06% [at 17.3 µM] |  |
| C/C=C(\C)C(=O)O[C@H]1[C@H](O)[C@]2(COC(C)=O)[C@H](O)C[C@]3(C)C(=CCC4[C@@]5(C)CC[C@H](O[C@@H]6O[C@H](C(=O)O)[C@@H](O[C@@H]7O[C@H](CO)[C@@H](O)[C@H](O)[C@H]7O)[C@H](O)[C@H]6O[C@@H]6O[C@H](CO)[C@@H](O)[C@H](O)[C@H]6O)[C@](C)(CO)C5CC[C@]43C)[C@@H]2CC1(C)C (stereo not given in full) |  | 3.98% [at 9.29 µM] |  |
| Cc1c(C)c2c(c(C)c1O)CC[C@@](C)(CCC[C@H](C)CCC[C@H](C)CCCC(C)C)O2 |  |  | inactive |
| OCCc1ccc(O[C@@H]2O[C@H](CO)[C@@H](O)[C@H](O)[C@H]2O)c(O)c1 |  | 8.43% |  |
| C[C@H]1[C@H](C)CC[C@]2(C(=O)O[C@@H]3O[C@H](CO)[C@@H](O)[C@H](O)[C@H]3O)CC[C@]3(C(=O)O)C(=CCC4[C@@]5(C)CC[C@H](O[C@@H]6O[C@H](CO)[C@@H](O)[C@H](O)[C@H]6O)C(C)(C)C5CC[C@]43C)[C@H]12 (stereo not given in full) | inactive [at 9.29 µM] |  |  |
| C=C(C(=O)O)[C@@H]1CC=C2CCC[C@H](C)[C@@]2(C)C1 | inactive |  |  |
| COC1CCCC/C(C)=C/C2C=C(C)C(C)C3C(CC(C)C)NC(=O)C23C(=O)C1 (stereo not given) |  | 0.0759% [at 17.3 µM] |  |
| CC[C@H]1OC(=O)[C@H](C)[C@@H](O[C@H]2C[C@@](C)(OC)[C@@H](O)[C@H](C)O2)[C@H](C)[C@@H](O[C@@H]2O[C@H](C)C[C@H](N(C)C)[C@H]2O)[C@](C)(O)C[C@@H](C)/C(=N\OCOCCOC)[C@H](C)[C@@H](O)[C@]1(C)O |  | -9.36% [at 17.3 µM] |  |
| COC(=O)[C@@]1(C)CC[C@]2(C(=O)O[C@@H]3O[C@H](CO)[C@@H](O)[C@H](O)[C@H]3O)CC[C@]3(C)C(=CCC4[C@@]5(C)CC[C@H](O[C@@H]6O[C@H](C(=O)O)[C@@H](O)[C@H](O)[C@H]6O)C(C)(C)C5CC[C@]43C)[C@@H]2C1 (stereo not given in full) |  | -9.96% [at 9.29 µM] |  |
| CC(=O)OC[C@@]12[C@@H](OC(C)=O)C[C@@H](C)[C@](C)([C@@H]3C[C@H]4C=CO[C@H]4O3)[C@H]1CCC[C@]21CO1 |  | 8.19% [at 17.3 µM] |  |
| C[C@]1(OC(=O)/C=C/c2ccccc2)C[C@H](O)[C@]2(O)C=CO[C@@H](O[C@@H]3O[C@H](CO)[C@@H](O)[C@H](O)[C@H]3O)C12 (stereo not given in full) | inactive [at 17.3 µM] |  |  |
| C=C(C)[C@H]1C[C@@H](O)C(=C)CC[C@@H](O)C(=C)[C@@H](O)C1 |  | 6.62% |  |
| C/C=C1\[C@H](O[C@@H]2O[C@H](CO)[C@@H](O)[C@H](O)[C@H]2O)OC=C(C(=O)OC)[C@H]1CC(=O)OC | inactive [at 17.3 µM] |  |  |
| Cc1cc(O)c(C(C)C)cc1O[C@@H]1O[C@H](CO)[C@@H](O)[C@H](O)[C@H]1O |  | 1.26% |  |
| CCNC(=O)[C@@H]1CCCN1C(=O)[C@H](CCCN=C(N)N)NC(=O)[C@H](CC(C)C)NC(=O)[C@@H](C)NC(=O)[C@H](Cc1ccc(O)cc1)NC(=O)[C@H](CO)NC(=O)[C@H](Cc1c[nH]c2ccccc12)NC(=O)[C@H](Cc1cnc[nH]1)NC(=O)[C@@H]1CCC(=O)N1 |  | 9.39% [at 17.3 µM] |  |
| CC1CCC2(C)C(CC(O)C(O)C23CO3)C1(C)CCC1=CC(O)OC1=O (stereo not given) |  | -0.322% |  |
